Data as given in PubChem BioAssay AID1159580 (chemical genetic matrix, 2015).
Among all 5,500 compounds or so, about 2,000 (36%) were called active. Roughly 18% stayed inconclusive and do not appear here. Rule as the data show it: active = normalized growth mostly below about 0.91 (no sharp cut-off); inconclusive = no clear call, values can overlap the other calls; inactive = mostly above about 0.92. The list shows a part of the results.

Assay: chemical genetic growth profiling, strain panel (AID 1159580);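 also: tested at 20 µM; growth read once vehicle control cultures reached saturation at 30 °C; 1 = growth at the plate median or of vehicle wells; lower values mean less growth of the strain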
Details: S. cerevisiae deletion strains, growth OD

Measured: normalized growth

CO[C@H]1[C@H](O)[C@H](O[C@H]2CC[C@]3(C)C4CC[C@]5(C)C(C6=CC(=O)OC6)CC[C@]5(O)C4CC[C@@H]3C2)O[C@@H](C)[C@@H]1O (some centres undefined)
inactive: locus YAL013W, strain DEP1, hits give low values 1.01 | locus YAL021C, strain ccr4, hits give low values 1 | locus YAL026C, strain drs2, hits give low values 1.01 | locus YAL030W, strain snc1, hits give low values 1 | locus YBL061C, strain skt5, hits give low values 0.993 | locus YBR009C, strain hhf1, hits give low values 1.01 | locus YBR021W, strain FUR4, hits give low values 1.02 | locus YBR023C, strain chs3, hits give low values 0.999 | locus YBR171W, strain sec66, hits give low values 0.984 | locus YBR229C, strain ROT2, hits give low values 1.01 | locus YBR231C, strain swc5, hits give low values 1.03 | locus YBR279W, strain paf1, hits give low values 1.01 | locus YCL011C, strain gbp2, hits give low values 0.992 | locus YCL016C, strain dcc1, hits give low values 1 | locus YCL029C, strain bik1, hits give low values 1.01 | locus YCL061C, strain MRC1, hits give low values 0.996 | locus YCL069W, strain vba3, hits give low values 1 | locus YCR088W, strain abp1, hits give low values 1 | locus YDL005C, strain med2, hits give low values 0.994 | locus YDL035C, strain GPR1, hits give low values 1.02 | locus YDL040C, strain nat1, hits give low values 1.02 | locus YDL074C, strain BRE1, hits give low values 1.02 | locus YDL101C, strain DUN1, hits give low values 1.02 | locus YDL134C, strain PPH21, hits give low values 1 | locus YDL185W, strain tfp1, hits give low values 1 | locus YDL192W, strain arf1, hits give low values 1.01 | locus YDR001C, strain nth1, hits give low values 0.994 | locus YDR069C, strain doa4, hits give low values 0.997 | locus YDR101C, strain arx1, hits give low values 0.993 | locus YDR137W, strain rgp1, hits give low values 1 | locus YDR150W, strain NUM1, hits give low values 1.01 | locus YDR159W, strain sac3, hits give low values 0.997 | locus YDR162C, strain NBP2, hits give low values 1.02 | locus YDR195W, strain ref2 0.989 | locus YDR297W, strain sur2, hits give low values 1.01 | locus YDR318W, strain mcm21, hits give low values 1.01 | locus YDR334W, strain swr1, hits give low values 1.03 | locus YDR335W, strain msn5, hits give low values 1.01 | locus YDR388W, hits give low values 1.01 | locus YDR392W, strain spt3, hits give low values 0.991 | locus YDR502C, strain sam2, hits give low values 1 | locus YEL003W, strain gim4, hits give low values 1.02 | locus YEL037C, strain rad23, hits give low values 1.01 | locus YEL061C, strain CIN8 (second series), hits give low values 0.987 | locus YEL061C, strain CIN8, hits give low values 1.01 | locus YER015W, strain faa2, hits give low values 1 | locus YER016W, strain bim1, hits give low values 1 | locus YER110C, hits give low values 1.02 | locus YER111C, strain swi4, hits give low values 1.01 | locus YER155C, strain BEM2 (second series), hits give low values 1.03 | locus YER155C, strain BEM2, hits give low values 1.02 | locus YER167W, strain BCK2, hits give low values 1.02 | locus YFR010W, strain ubp6, hits give low values 1.01 | locus YGL078C, strain dbp3, hits give low values 1 | locus YGL086W, strain mad1, hits give low values 1.01 | locus YGL167C, strain pmr1, hits give low values 1 | locus YGL173C, strain kem1, hits give low values 0.996 | locus YGL227W, strain vid30, hits give low values 0.997 | locus YGL240W, strain doc1, hits give low values 1.02 | locus YGL248W, strain PDE1, hits give low values 1.01 | locus YGL253W, strain hxk2, hits give low values 0.996 | locus YGR078C, strain PAC10, hits give low values 1.01 | locus YGR135W, strain pre9, hits give low values 1.02 | locus YGR229C, strain SMI1, hits give low values 1.03 | locus YGR252W, strain gcn5, hits give low values 0.964 | locus YHR013C, strain ard1, hits give low values 0.98 | locus YHR027C, strain rpn1, hits give low values 0.979 | locus YHR030C, strain SLT2, hits give low values 1.01 | locus YHR079C, strain IRE1 (second series), hits give low values 1.01 | locus YHR094C, strain hxt1, hits give low values 1.01 | locus YHR129C, strain ARP1, hits give low values 1.01 | locus YHR142W, strain chs7, hits give low values 1.02 | locus YHR200W, strain rpn10, hits give low values 1.01 | locus YIL066C, strain RNR3, hits give low values 1.01 | locus YIL073C, strain SPO22, hits give low values 1.02 | locus YIL125W, strain kgd1, hits give low values 0.997 | locus YIR030C, strain dcg1, hits give low values 0.998 | locus YJL092W, strain hpr5, hits give low values 1 | locus YJL095W, strain BCK1 (second series), hits give low values 0.981 | locus YJL095W, strain BCK1, hits give low values 1.04 | locus YJL115W, strain asf1, hits give low values 0.999 | locus YJL129C, strain trk1, hits give low values 0.974 | locus YJL134W, strain LCB3, hits give low values 1.01 | locus YJL154C, strain vps35, hits give low values 1.01 | locus YJL164C, strain tpk1, hits give low values 0.998 | locus YJL166W, strain qcr8, hits give low values 1 | locus YJL168C, strain set2, hits give low values 1.01 | locus YJL187C, strain SWE1 (second series), hits give low values 1.02 | locus YJL187C, strain SWE1, hits give low values 0.998
